# Measured values: the supplement of paper PMC8728848
# The entries come from a sample that favours the strongest signals as a whole.
# Legend:
# Assay in all cases: glycan array binding signal (z-score within array); higher = stronger binding
# Details in all cases: glycan notation: IUPAC condensed, linker removed
# [1] = target: Fuc(a1-2)Gal(b1-3)GlcNAc(b1-2)Man(a1-3)[Fuc(a1-2)Gal(b1-3)GlcNAc(b1-2)Man(a1-6)]Man(b1-4)GlcNAc(b1-4)GlcNAc
# Outline: (§1)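 Glycan array binding is given as a within-array Z-score, which can be read as non-binding when negative. The arrays, 3228 of them, came from the Consortium for Functional Glycomics database and were retained only where the protein sequence was available. Z-scores were averaged across arrays of the same protein sequence at different concentrations or buffers and across linkers.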
# [2] = target: Fuc(a1-2)Gal(b1-3)[Fuc(a1-4)]GlcNAc
# Outline: as §1
# [3] = target: Fuc(a1-2)Gal(b1-4)GlcNAc(b1-2)Man
# Outline: as §1
# [4] = target: Fuc(a1-2)Gal(b1-4)[Fuc(a1-3)]GlcNAc(b1-3)[Neu5Ac(a2-6)Gal(b1-4)GlcNAc(b1-6)]Gal(b1-4)Glc
# Outline: as §1
# [5] = target: Fuc(a1-3)[Gal(b1-4)]GlcNAc(b1-3)GalNAc
# Outline: as §1
# [6] = target: Fuc(a1-3)[Gal3S(b1-4)]GlcNAc6S
# Outline: as §1
# Gal(a1-3)Gal(b1-3)GlcNAc = target: Gal(a1-3)Gal(b1-3)GlcNAc
# Outline: as §1
# [7] = target: Gal(a1-3)Gal(b1-3)[Fuc(a1-4)]GlcNAc(b1-2)Man(a1-3)[Gal(a1-3)Gal(b1-3)[Fuc(a1-4)]GlcNAc(b1-2)Man(a1-6)]Man(b1-4)GlcNAc(b1-4)GlcNAc
# Outline: as §1
# Gal(a1-3)GalNAc = target: Gal(a1-3)GalNAc
# Outline: as §1
# Gal(a1-4)Gal(b1-4)Glc = target: Gal(a1-4)Gal(b1-4)Glc
# Outline: as §1
# Gal(b1-3)Gal(b1-4)GlcNAc = target: Gal(b1-3)Gal(b1-4)GlcNAc
# Outline: as §1
# [8] = target: Gal(b1-3)GlcNAc(b1-3)Gal(b1-4)[Fuc(a1-3)]GlcNAc(b1-6)[Gal(b1-3)GlcNAc(b1-3)]Gal(b1-4)Glc
# Outline: as §1
# [9] = target: Gal(b1-3)[Fuc(a1-4)]GlcNAc(b1-3)Gal(b1-3)[Fuc(a1-4)]GlcNAc
# Outline: as §1
# [10] = target: Gal(b1-4)GlcNAc(b1-2)Man(a1-6)[GlcNAc(b1-2)Man(a1-3)]Man(b1-4)GlcNAc(b1-4)GlcNAc
# Outline: as §1
# [11] = target: Gal(b1-4)GlcNAc(b1-3)Gal(b1-4)GlcNAc
# Outline: as §1
# [12] = target: Gal(b1-4)GlcNAc(b1-3)Gal(b1-4)GlcNAc(b1-2)[Gal(b1-4)GlcNAc(b1-3)Gal(b1-4)GlcNAc(b1-6)]Man(a1-6)[Gal(b1-4)GlcNAc(b1-3)Gal(b1-4)GlcNAc(b1-2)Man(a1-3)]Man(b1-4)GlcNAc(b1-4)GlcNAc
# Outline: as §1
# [13] = target: Gal(b1-4)GlcNAc(b1-3)Gal(b1-4)GlcNAc(b1-2)[Gal(b1-4)GlcNAc(b1-3)Gal(b1-4)GlcNAc(b1-6)]Man(a1-6)[Gal(b1-4)GlcNAc(b1-3)Gal(b1-4)GlcNAc(b1-2)Man(a1-3)]Man(b1-4)GlcNAc(b1-4)[Fuc(a1-6)]GlcNAc
# Outline: as §1
# [14] = target: Gal(b1-4)GlcNAc(b1-3)Gal(b1-4)GlcNAc(b1-3)Gal(b1-4)GlcNAc(b1-2)Man(a1-3)[Gal(b1-4)GlcNAc(b1-3)Gal(b1-4)GlcNAc(b1-3)Gal(b1-4)GlcNAc(b1-2)Man(a1-6)]Man(b1-4)GlcNAc(b1-4)[Fuc(a1-6)]GlcNAc
# Outline: as §1
# [15] = target: Gal(b1-4)GlcNAc(b1-3)Gal(b1-4)GlcNAc(b1-3)Gal(b1-4)GlcNAc(b1-3)Gal(b1-4)GlcNAc(b1-3)Gal(b1-4)GlcNAc(b1-2)Man(a1-3)[Gal(b1-4)GlcNAc(b1-3)Gal(b1-4)GlcNAc(b1-3)Gal(b1-4)GlcNAc(b1-3)Gal(b1-4)GlcNAc(b1-3)Gal(b1-4)GlcNAc(b1-2)Man(a1-6)]Man(b1-4)GlcNAc(b1-4)GlcNAc
# Outline: as §1
# [16] = target: Gal(b1-4)GlcNAc(b1-3)Gal(b1-4)GlcNAc(b1-3)[Gal(b1-4)GlcNAc(b1-3)Gal(b1-4)GlcNAc(b1-6)]GalNAc
# Outline: as §1
# [17] = target: Gal(b1-4)GlcNAc(b1-3)[Fuc(a1-3)GlcNAc(b1-6)]Gal(b1-4)Glc
# Outline: as §1
# [18] = target: Gal(b1-4)GlcNAc(b1-6)[Gal(b1-3)]GalNAc
# Outline: as §1
# Gal3S(b1-3)GlcNAc = target: Gal3S(b1-3)GlcNAc
# Outline: as §1
# [19] = target: Gal3S(b1-3)[Fuc(a1-4)]GlcNAc
# Outline: as §1
# [20] = target: Gal3S(b1-4)[Fuc(a1-3)]Glc6S
# Outline: as §1
# [21] = target: Gal3S(b1-4)[Fuc(a1-3)]GlcNAc6S
# Outline: as §1
# Gal3S6S(b1-4)GlcNAc6S = target: Gal3S6S(b1-4)GlcNAc6S
# Outline: as §1
# Gal6P(b1-4)GlcNAc = target: Gal6P(b1-4)GlcNAc
# Outline: as §1
# Gal6S(b1-3)GlcNAc6S = target: Gal6S(b1-3)GlcNAc6S
# Outline: as §1
# Gal6S(b1-4)Glc6S = target: Gal6S(b1-4)Glc6S
# Outline: as §1
# Gal6S(b1-4)GlcNAc6S = target: Gal6S(b1-4)GlcNAc6S
# Outline: as §1
# [22] = target: GalNAc(b1-3)Gal(a1-6)Gal(b1-4)Glc
# Outline: as §1
# GalNAc3S(b1-4)GlcNAc3S = target: GalNAc3S(b1-4)GlcNAc3S
# Outline: as §1
# [23] = target: Glc(a1-4)Glc(a1-4)Glc(a1-4)Glc
# Outline: as §1
# [24] = target: Glc(a1-6)Glc(a1-6)Glc(a1-6)Glc
# Outline: as §1
# GlcA(b1-6)Gal = target: GlcA(b1-6)Gal
# Outline: as §1
# GlcNAc(b1-3)Gal = target: GlcNAc(b1-3)Gal
# Outline: as §1
# [25] = target: GlcNAc(b1-3)Gal(b1-4)GlcNAc(b1-2)Man(a1-3)[GlcNAc(b1-3)Gal(b1-4)GlcNAc(b1-2)Man(a1-6)]Man(b1-4)GlcNAc(b1-4)GlcNAc
# Outline: as §1
# [26] = target: GlcNAc(b1-3)Gal(b1-4)GlcNAc(b1-3)Gal(b1-4)GlcNAc(b1-2)Man(a1-3)[GlcNAc(b1-3)Gal(b1-4)GlcNAc(b1-3)Gal(b1-4)GlcNAc(b1-2)Man(a1-6)]Man(b1-4)GlcNAc(b1-4)GlcNAc
# Outline: as §1
# [27] = target: GlcNAc(b1-3)Gal(b1-4)GlcNAc(b1-6)[GlcNAc(b1-3)]Gal(b1-4)GlcNAc
# Outline: as §1
# [28] = target: Man(a1-2)Man(a1-2)Man(a1-3)Man
# Outline: as §1
# [29] = target: Man(a1-3)[Man(a1-6)]Man(a1-6)[Man(a1-3)]Man
# Outline: as §1
# [30] = target: Man(a1-3)[Man(a1-6)]Man(a1-6)[Man(a1-3)]Man(b1-4)GlcNAc(b1-4)GlcNAc
# Outline: as §1
# [31] = target: Man(a1-3)[Man(a1-6)]Man(b1-4)GlcNAc(b1-4)[Fuc(a1-6)]GlcNAc
# Outline: as §1
# Man(a1-6)Man = target: Man(a1-6)Man
# Outline: as §1
# [32] = target: Neu5Ac(a2-3)Gal(b1-3)[Fuc(a1-4)]GlcNAc(b1-3)Gal(b1-3)[Fuc(a1-4)]GlcNAc
# Outline: as §1
# [33] = target: Neu5Ac(a2-3)Gal(b1-3)[Fuc(a1-4)]GlcNAc(b1-3)Gal(b1-4)[Fuc(a1-3)]GlcNAc
# Outline: as §1
# [34] = target: Neu5Ac(a2-3)Gal(b1-4)GlcNAc(b1-2)Man(a1-3)[Neu5Ac(a2-3)Gal(b1-4)GlcNAc(b1-2)Man(a1-6)]Man(b1-4)GlcNAc(b1-4)[Fuc(a1-6)]GlcNAc
# Outline: as §1
# [35] = target: Neu5Ac(a2-3)Gal(b1-4)GlcNAc(b1-3)Gal(b1-4)GlcNAc(b1-3)Gal(b1-4)GlcNAc(b1-2)Man(a1-3)[Neu5Ac(a2-3)Gal(b1-4)GlcNAc(b1-3)Gal(b1-4)GlcNAc(b1-3)Gal(b1-4)GlcNAc(b1-2)Man(a1-6)]GalNAc
# Outline: as §1
# [36] = target: Neu5Ac(a2-3)Gal(b1-4)GlcNAc(b1-3)Gal(b1-4)[Fuc(a1-3)]GlcNAc
# Outline: as §1
# [37] = target: Neu5Ac(a2-3)Gal6S(b1-4)GlcNAc
# Outline: as §1
# [38] = target: Neu5Ac(a2-6)Gal(b1-4)GlcNAc(b1-3)Gal(b1-4)GlcNAc(b1-3)Gal(b1-4)GlcNAc(b1-2)Man(a1-3)[Neu5Ac(a2-6)Gal(b1-4)GlcNAc(b1-3)Gal(b1-4)GlcNAc(b1-3)Gal(b1-4)GlcNAc(b1-2)Man(a1-6)]GalNAc
# Outline: as §1
# [39] = target: Neu5Ac(a2-6)Gal(b1-4)GlcNAc(b1-3)Gal(b1-4)[Fuc(a1-3)]GlcNAc(b1-3)Gal(b1-4)[Fuc(a1-3)]GlcNAc
# Outline: as §1
# [40] = target: Neu5Ac(a2-6)Gal(b1-4)GlcNAc6S
# Outline: as §1
# [41] = target: Neu5Gc(a2-3)Gal(b1-4)GlcNAc(b1-3)Gal(b1-4)GlcNAc(b1-2)Man(a1-3)[Neu5Gc(a2-3)Gal(b1-4)GlcNAc(b1-3)Gal(b1-4)GlcNAc(b1-2)Man(a1-6)]Man(b1-4)GlcNAc(b1-4)GlcNAc
# Outline: as §1
binder,measurement,setting,value
EULS2 M2 (Oryza sativa) (protein) MVYCRANPNYAMTARNGAVVLAPANPKDEYQHWIKDMRWSTSIKDEEGYPAFALVNKATGQAIKHSLGQSHPVRLVPYNPEVMDESVLWTESRDVGNGFRCIRMVNNIYLNFDAFHGDKYHGGVRDGTDIVLWKLCEGDSQRWKIQPYYILEQKLISEEDLNSAVDHHHHHH,glycan array binding signal (z-score),[1],2.57
same,glycan array binding signal (z-score),[2],0.051
same,glycan array binding signal (z-score),[3],-0.221
same,glycan array binding signal (z-score),[4],-0.288
same,glycan array binding signal (z-score),[5],-0.239
same,glycan array binding signal (z-score),[6],0.046
same,glycan array binding signal (z-score),Gal(a1-3)Gal(b1-3)GlcNAc,6.13
same,glycan array binding signal (z-score),[7],0.228
same,glycan array binding signal (z-score),Gal(a1-3)GalNAc,-0.346
same,glycan array binding signal (z-score),Gal(a1-4)Gal(b1-4)Glc,-0.552
same,glycan array binding signal (z-score),Gal(b1-3)Gal(b1-4)GlcNAc,-0.911
same,glycan array binding signal (z-score),[8],-0.897
same,glycan array binding signal (z-score),[9],-0.418
same,glycan array binding signal (z-score),[10],-0.086
same,glycan array binding signal (z-score),[11],0.298
same,glycan array binding signal (z-score),[12],1.3
same,glycan array binding signal (z-score),[13],0.142
same,glycan array binding signal (z-score),[14],-0.152
same,glycan array binding signal (z-score),[15],2.79
same,glycan array binding signal (z-score),[16],-0.129
same,glycan array binding signal (z-score),[17],-0.485
same,glycan array binding signal (z-score),[18],0.142
same,glycan array binding signal (z-score),Gal3S(b1-3)GlcNAc,-0.359
same,glycan array binding signal (z-score),[19],-0.012
same,glycan array binding signal (z-score),[20],0.271
same,glycan array binding signal (z-score),[21],3.8
same,glycan array binding signal (z-score),Gal3S6S(b1-4)GlcNAc6S,13.3
same,glycan array binding signal (z-score),Gal6P(b1-4)GlcNAc,-0.418
same,glycan array binding signal (z-score),Gal6S(b1-3)GlcNAc6S,4.18
same,glycan array binding signal (z-score),Gal6S(b1-4)Glc6S,4.74
same,glycan array binding signal (z-score),Gal6S(b1-4)GlcNAc6S,2.72
same,glycan array binding signal (z-score),[22],0.855
same,glycan array binding signal (z-score),GalNAc3S(b1-4)GlcNAc3S,0.228
same,glycan array binding signal (z-score),[23],-0.217
same,glycan array binding signal (z-score),[24],-0.066
same,glycan array binding signal (z-score),GlcA(b1-6)Gal,0.412
same,glycan array binding signal (z-score),GlcNAc(b1-3)Gal,-0.404
same,glycan array binding signal (z-score),[25],-0.176
same,glycan array binding signal (z-score),[26],0.163
same,glycan array binding signal (z-score),[27],-0.388
same,glycan array binding signal (z-score),[28],-0.332
same,glycan array binding signal (z-score),[29],7.3
same,glycan array binding signal (z-score),[30],3.29
same,glycan array binding signal (z-score),[31],0.966
same,glycan array binding signal (z-score),Man(a1-6)Man,5.83
same,glycan array binding signal (z-score),[32],0.084
same,glycan array binding signal (z-score),[33],-0.548
same,glycan array binding signal (z-score),[34],-0.323
same,glycan array binding signal (z-score),[35],-0.26
same,glycan array binding signal (z-score),[36],-0.328
same,glycan array binding signal (z-score),[37],-0.449
same,glycan array binding signal (z-score),[38],0.058
same,glycan array binding signal (z-score),[39],-0.268
same,glycan array binding signal (z-score),[40],-0.389
same,glycan array binding signal (z-score),[41],0.09
